Assay outcomes from PubChem BioAssay.
Shown are actives, neighbours in structure and some others; about 8% of the full set was active somewhere.
HT1080NT lethal – kills 2HG-producing HT-1080-NT fibrosarcoma cells. Potency, µM (titrated, usually from 46.1 µM), without a hit: at the highest dose activity, negative = less viability, most hits filed as cytotoxic. 360,000 tested, 1.6% active. HT-1080-NT fibrosarcoma viability, CellTiter-Glo ATP luminescence, 48 h. AID 686970;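 further: NT is the 2HG producing partner of a matched IDH1 knockdown line; 0% = DMSO-treated cells and -100% = media-only wells without cells; nearly all actives have a fitted effect of over 55% in size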
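Compounds were tested in concentration-response format on HT-1080-NT cells for 48 hours at 37 degrees C. Cell viability came from CellTiter-Glo luminescence; curves were classified by r2, response magnitude and activity.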
KB-3-1 cytotox – KB-3-1 parental cell cytotoxicity | AID 1347075 | Potency, µM (highest dose often 46.1 µM), most hits filed as cytotoxic | KB-3-1 viability, CellTiter-Glo ATP luminescence, 72 h | 400,000 tested, 1.4% active; further: on the % scale 0 is the no-effect control and ±100 the full control effect; nearly all actives have a fitted effect of over 60% in size
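Parental KB-3-1 adenocarcinoma cells in phenol-red-free DMEM with 10% FBS were pin-treated with compounds at several concentrations, incubated 72 h at 37 °C, and viability read by CellTiter-Glo luminescence; concentration-effect curves were fitted after normalization.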
MCF10A rereplic – DNA re-replication induction in MCF 10a cells | MCF 10A DNA re-replication, Hoechst nuclear intensity, 48 h | Potency, µM (doses to about 46.1 µM), without a hit: at the highest dose activity, positive = re-replication, hits mostly activators | 350,000 tested, 2.9% active; further: % of control where 0% means no effect; nearly all actives have a fitted effect of over 50% in size
KB-V1 MDR tox – KB-V1 MDR subline cytotoxicity; KB-V1 MDR cells viability, CellTiter-Glo, 72 h; Potency, µM (titrated, usually from 46.1 µM), actives largely listed as cytotoxic; 400,000 tested, 3.4% active; further: on the % scale 0 is the no-effect control and ±100 the full control effect; nearly all actives have a fitted effect of over 60% in size
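In this primary screen, KB-V1 cells overexpressing P-gp are incubated with library compounds (lowest to highest concentration) for 72 h at 37 degrees C before a luminescent ATP viability read.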
HT1080 IDH1KD tx – toxicity to HT-1080 IDH1 knockdown cells (counter line); 360,000 tested, 2% active; HT-1080 IDH1 knockdown viability, ATP luminescence, 48 h; AID 686971; Potency, µM (top dose mostly 46.1 µM), for the others: at the top dose activity, negative = toxicity, actives largely listed as cytotoxic;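 further: 0% = DMSO wells and -100% = cell-free medium wells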
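% activity derives from luminescence (CellTiter-Glo), normalised to DMSO and no-cell wells. HT-1080-IDH1KD cells, 750/well, had 48 h compound exposure at 37 °C.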
SW480 rerep – induces DNA re-replication in SW480 colon adenocarcinoma cells; SW480 DNA re-replication, Hoechst DNA content imaging, 48 h; Potency, µM (series often up to 46.1 µM), for inactives: top-dose re-replication activation, actives largely listed as activators; 340,000 tested, 1.8% active; AID 624297; further: % of control where 0% means no effect; nearly all actives have a fitted effect of over 55% in size
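Per well, 250 cells were exposed to pinned compound for 48 hr. Nuclear DNA was visualised with Hoechst (40 min, 37 C) and total object intensity recorded by fluorescence scanning.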
* marks the source's active call; other numbers are inactive results; i = inactive; ? = inconclusive; . = no result shown; ! = not active in a repeat; [ ] = remark or other dose. The call rests on the fitted dose curve; in most records, active means well fitted curve in the direction sought with a large enough effect; inconclusive means small, poorly fitted or top-dose-only effect, or another doubt; inactive means no such curve, though single readings can be large; an effect the other way counts as inactive or inconclusive. Potency means the concentration at half of the fitted maximal effect.

SMILES	HT1080NT lethal	KB-3-1 cytotox	MCF10A rereplic	KB-V1 MDR tox	HT1080 IDH1KD tx	SW480 rerep
Cc1cnc(NC(=O)c2cc3c(s2)CCCC3)s1	-16%	21µM*	?	i	-17%	0%
CCCCCN1CSC(=S)N(Cc2ccccc2)C1	-1%	?	?	?	-18%	?
Cn1cccc1Cc1nnc(SCC(=O)NCc2ccco2)n1CCc1ccccc1	-10%[9.24 µM]	i	-3%	i	0%	-1%
O=C(NCCN1C(=O)S/C(=C\c2ccc(OC(F)F)cc2)C1=O)C1=COCCO1	?	?	18µM*	?	?	21µM*
CCCC(=O)NC(c1ccc(OC)cc1)c1c(O)ccc2ccccc12 (stereo unspecified)	?	?	3.7µM*	?	?	21µM*
CCOC(=O)c1c(CN2CCN(CCO)CC2)n(-c2ccccc2)c2cc(Br)c(O)cc12	?	i	?	i	23µM*	?
CN(C)C(=O)c1ccc(NC(=O)c2ccc(-c3ccc(Cl)cc3)o2)cc1	7%	i	28%	21µM*	5%	24%
Cc1c(C(=O)NC2=NCCS2)cccc1[N+](=O)[O-]	11%	i	-1%	?	17%	-6%
O=C(CSc1nc(-c2ccccc2)nn1C(=O)c1ccccc1)Nc1cccc([N+](=O)[O-])c1	-1%	?	5%	21µM*	2%	-8%
O=C(CCN1CCOCC1)c1ccc(Br)cc1	?	i	9.2µM*	i	26µM*	?
O=C(CN1C(=O)NC2(CCCC2)C1=O)Nc1cc(Cl)ccc1N1CCCC1	-1%	.	1%	.	-12%	?
COc1ccc(NC(=O)c2cc3c(=O)n(Cc4cccs4)ccc3nc2C)cc1	.	i	.	i	.	.
CCOC(=O)c1ccc(-c2c(-c3cc(OC)c(OC)c(OC)c3)noc2C)cc1F	?	1.6µM*!	1.5µM*	12µM*	1.8µM*	2.9µM*
CCCCc1c(O)c2ccccc2n(CCCC)c1=O	-16%	i	-1%	i	-16%	2%
Cc1[nH]c2ccccc2c1SCC(=O)NNC(=O)Nc1ccc(OC(F)(F)F)cc1	?	i	13µM*	i	-23%	-3%
O=[N+]([O-])c1ccc(-c2cn3nc(-c4ccccc4)c(-c4ccccc4)nc3n2)cc1	?	i	3.7µM*	i	28%	?
Cc1cccc(-n2nnnc2SCC(=O)c2cc(C)n(CC3CCCO3)c2C)c1 (stereo unspecified)	-18%	i	13%	?	-4%	-2%
CS(=O)(=O)NCCCNc1ccc(C(F)(F)F)cc1[N+](=O)[O-]	1%	?	1%	?	-10%	-13%
COc1ccccc1C1CC(=O)Nc2cc(C)c(C)cc21 (stereo unspecified)	?	16µM*	15%	9.2µM*	6.5µM*	21µM*
C/C(=N\N1C(=O)c2ccccc2NC1c1ccccc1)c1ccccc1O (stereo unspecified)	-10%	i	4%	i	-13%	?
Cc1ccc(-n2cc(C(=O)c3ccccc3O)cn2)cc1	2%	i	7%	i	-8%	-2%
Nc1ccc2nc(CCCCCCCCc3nc4ccc(N)cc4[nH]3)[nH]c2c1	-4%	i	2.3µM*	i	0%	0%
COc1ccc(C(C)NC(=O)c2ccc(Cl)cc2)cc1OC (stereo unspecified)	-9%	i	-42%	21µM*	-7%	8%
CCCCC(=O)Nc1cccc(NC(=S)NC(=O)C(C)C)c1	3%	i	2%	21µM*	5%	-13%
O=C1OCCN1C(=O)[C@H]1[C@H](c2ccc(F)cc2)C(c2ccccc2)=NN1c1ccccc1	-11%	i	5.2µM*	i	-11%	21µM*
SMILES	HT1080NT lethal	KB-3-1 cytotox	MCF10A rereplic	KB-V1 MDR tox	HT1080 IDH1KD tx	SW480 rerep
Cc1ccc(C)c(N2CCN(C(=O)CCS(=O)(=O)c3ccc4c(c3)oc(=O)n4C)CC2)c1	-13%	?	1%	6.5µM*!	1%	12%
Cc1ccc(-n2c(SCC3CCCCO3)nnc2-c2ccco2)cc1 (stereo unspecified)	-19%	?	15%	21µM*	?	1%[9.22 µM]
CCn1c(SCC(=O)N/N=C/c2ccc(OC)c(OC)c2)nc2ccccc21	7%	i	18%	i	2%	-4%
COc1ccc(S(=O)(=O)NCc2ccc(C(=O)N3CCc4ccccc4C3)cc2)cc1	4%	?	2%	5.8µM*	-1%	-4%
O=C(C[n+]1cc(-c2ccccc2)n2c1CCCCC2)c1ccc(Cl)cc1	-2%	?	-5%	i	-3%	-14%
CCOC(=O)c1ccc(Nc2nc(N3CCOCC3)nc(N3CCOCC3)n2)cc1	10%	i	?	i	?	?
COc1cccc(CNC(=O)[C@@H]2CCCN2C(=O)[C@H]2CCCCN2C(=O)c2ccccc2C)c1	10%	i	.	i	-1%	.
COc1ccc(CN2CCCC(CO)(Cc3ccc(F)cc3F)C2)cc1 (stereo unspecified)	?	i	?	i	?	-2%
CCn1c(SCC(=O)Nc2ccc3c(c2)OCCO3)nnc1-c1c[nH]c2ccccc12	6%	i	4%	i	-2%	6%
N#Cc1ccc(C(=O)Nc2nnc(-c3ccco3)o2)cc1	-7%	?	3%	?	-27%	?
Cc1ccc(Oc2nc(CN3CCOCC3)nc3sc4c(c23)CCC(C)C4)cc1C (stereo unspecified)	3%	?	?	15µM*	8%	5%
O=C(Nc1ccccc1)N(Cc1ccccc1)C1=NCCS1	14%	i	-1%	i	9%	-1%
Cc1ccc(S(=O)(=O)N2CCN(CC(=O)Nc3ccc4c(c3)CCC4)CC2)cc1C	4%	?	7%	2.9µM*	11%	-3%
CC[C@@H](C)[C@@H]1CN([C@@H](CN2CCC[C@H]2CN2C(N)=NC[C@@H]2Cc2ccccc2)C(C)C)C(=N)N1CCCC1CCCC1	4%	i	0%	i	1%	5%
NC(=O)c1oc2ccccc2c1NC(=O)c1ccc([N+](=O)[O-])o1	1.5µM*	3.7µM*	?	7.3µM*	2.1µM*	?
CC(NC(=O)C1CCN(c2nc3ccccc3nc2C(F)(F)F)CC1)c1ccccc1 (stereo unspecified)	.	i	.	i	.	.
O=C(c1cccc(Cl)c1)N1CCN(c2ccc3c(c2)C2CC3CCN2C(=O)OCc2ccccc2)CC1 (stereo unspecified)	?	?	.	16µM*	?	.
CN(C)CC(=O)N1c2ccccc2CCc2ccc(NC(=O)c3ccc(N)cc3)cc21	-5%	i	-3%	i	3%	-3%
O=C1C(Cc2ccccc2)Nc2ncnc(N3CCc4ccccc4C3)c2N1Cc1ccc(Cl)cc1 (stereo unspecified)	?	i	23µM*	26µM*	?	?
Cc1cc(Cl)c(S(=O)(=O)N2CCN(c3ccc(F)cc3)CC2)cc1OCC(=O)NC1CCCCC1	?	0.73µM*	26%	?	-23%	0%
COc1ccc(CNC(=O)C2(C)Cc3c(-c4ccc(C(N)=O)cc4)ccnc3O2)cc1OC (stereo unspecified)	?	i	.	i	3%	.
